{"source": "PubChem BioAssay (EPA / NIEHS)", "note": "More than one record can exist for a structure, and the calls need not agree. Calls of active or inactive are those of the source. The calls were made as follows: active = hit-call score of the fitted dose curve at least 0.9, where 1 is the maximum; inactive = score below 0.9."}
{"biological_target": "Nuclear respiratory factor 1 (Homo sapiens) (UniProt Q16656)", "sequence (Q16656 whole entry, looked up)": "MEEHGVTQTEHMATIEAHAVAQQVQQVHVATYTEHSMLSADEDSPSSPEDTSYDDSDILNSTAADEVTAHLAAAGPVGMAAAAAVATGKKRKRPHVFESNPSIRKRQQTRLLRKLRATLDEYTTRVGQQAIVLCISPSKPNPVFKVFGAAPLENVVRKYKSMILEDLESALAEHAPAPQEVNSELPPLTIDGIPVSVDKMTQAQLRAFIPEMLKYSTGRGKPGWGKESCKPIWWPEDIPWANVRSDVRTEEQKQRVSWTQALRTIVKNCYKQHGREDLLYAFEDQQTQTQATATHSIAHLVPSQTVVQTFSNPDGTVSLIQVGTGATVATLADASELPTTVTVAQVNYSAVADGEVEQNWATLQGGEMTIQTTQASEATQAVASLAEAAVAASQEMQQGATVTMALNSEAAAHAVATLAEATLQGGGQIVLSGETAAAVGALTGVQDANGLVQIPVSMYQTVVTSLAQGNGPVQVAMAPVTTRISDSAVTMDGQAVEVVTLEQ", "assay": "ATG_NRF1_CIS: Attagene CIS-FACTORIAL HepG2 Assay for human Nuclear Respiratory Factor 1 (NRF1) Orphan Gene (AID 2282987)", "conditions": "HepG2 NRF1 cis-element reporter, Attagene multiplex; actives raise or lower the signal", "method": "ATG_CIS is a cell-based, multiplexed-readout assay that uses HepG2, a human liver cell line, with measurements taken at 24 hours after chemical dosing in a 24-well plate.ATG_NRF1_CIS is one of 52 assay component(s) measured or calculated from the ATG_CIS assay. It is designed to make measurements of mRNA induction, a form of inducible reporter, as detected with fluorescence intensity signals by Reverse transcription polymerase chain reaction (RT-PCR) and Capillary electrophoresis technology.Data from the assay component ATG_NRF1_CIS was analyzed into 1 assay endpoint. This assay endpoint, ATG_NRF1_CIS, was analyzed with bidirectional fitting relative to DMSO as the negative control and baseline of activity. Using a type of inducible reporter, measures of mRNA for gain or loss-of-signal activity can be used to understand the reporter gene at the transcription factor-level as they relate to the gene NRF1. Furthermore, this assay endpoint can be referred to as a primary readout, because this assay has produced multiple assay endpoints where this one serves a reporter gene function. To generalize the intended target to other relatable targets, this assay endpoint is annotated to the dna binding intended target family, where the subfamily is nuclear respiratory factors.\nHuman liver HepG2 cells are transiently transfected with multiple reporter transcription units (MRTUs) in 6-well plates using FuGene 6 reagent (Roche; 3 ml FuGene/1 mg DNA). The MRTU constructs are regulated by a cis-regulating element (promoter). […] A major difference between the CIS and TRANS system is that in CIS activities of endogenous TFs are measured, whereas the TRANS assay evaluates changes in activities of exogenous, chimeric NR-Gal4 proteins. […] At the end of 24 hour incubation, total RNA was isolated using TriZol reagent (Invitrogen). The isolated RNA is then reverse-transcribed using oligo(dT) primer and Mo-MLV reverse transcriptase (Invitrogen) with DNAse I (Ambion) treatment for 30 min. The one-tenth of the produced cDNA was amplified by PCR using Taq DNA polymerase (Invitrogen) and two reporter sequence-specific primers. The PCR products were fluorescently labeled by primer extension with 6-arboxyfluorescein (6-FAM) 5'-labeled reporter sequence-specific primer (2 min at 95 C, 20 s at 68 C and 10 min at 72 C) and these products were digested with 5U of HpaI (New England Biolabs) for 2h at 37 C. The fragments were purified using Qiaquick PCR columns (Qiagen), analyzed on an ABI 3130xL genetic analyzer (Applied Biosystems) with peak positions identified by using a set of X-rhodamine (ROX)-labeled MapMarker1000 molecular weight standards (BioVentures). The raw capillary electrophoresis data was processed using Attagraph software (Attagene)."}
{"compound": "CCCCCCC(C)OC(=O)CCCCC(=O)OC(C)CCCCCC", "note": "(stereo not given)", "outcome": "inactive"}
{"compound": "C=C(C)C(=O)OCCC(F)(F)C(F)(F)C(F)(F)C(F)(F)C(F)(C(F)(F)F)C(F)(F)F", "outcome": "inactive"}
{"compound": "CCc1ccc(C(c2ccc(CC)cc2)C(Cl)Cl)cc1", "outcome": "inactive"}
{"compound": "O=C(C=Cc1ccccc1)OCC=Cc1ccccc1", "outcome": "inactive"}
{"compound": "O=S(=O)(O)c1ccc2ccccc2c1", "outcome": "inactive"}
{"compound": "CCCCCCCOC(=O)c1ccccc1C(=O)OCCCCCCC", "outcome": "inactive"}
{"compound": "CCC(=O)OCCc1ccccc1", "outcome": "inactive"}
{"compound": "OCC(F)(F)C(F)(F)C(F)(F)F", "outcome": "inactive"}
{"compound": "[Co]", "outcome": "inactive"}
{"compound": "O=S(=O)(O)C(F)(F)C(F)(F)C(F)(F)C(F)(F)C(F)(F)C(F)(F)C(F)(F)F", "outcome": "inactive"}
{"compound": "COC(=O)C1CCC(C(=O)OC)CC1", "note": "(stereo not given)", "outcome": "inactive"}
{"compound": "CC(Cc1ccc(O)c(O)c1)C(C)Cc1ccc(O)c(O)c1", "note": "(stereo not given)", "outcome": "inactive"}
{"compound": "Nc1ccc(S(=O)(=O)Nc2nccs2)cc1", "outcome": "inactive"}
{"compound": "O=C(O)C(F)(F)C(F)(F)F", "outcome": "inactive"}
{"compound": "Cc1ccc(S(=O)(=O)NCl)cc1", "outcome": "inactive"}
{"compound": "CCCCCC=O", "outcome": "inactive"}
{"compound": "FC1CC(F)(F)C(F)(F)C1(F)F", "note": "(stereo not given)", "outcome": "inactive"}
{"compound": "CCCCCCCCC(F)(F)C(F)(F)C(F)(F)C(F)(F)C(F)(F)C(F)(F)F", "outcome": "inactive"}
{"compound": "CCO[Si](CCC(F)(F)C(F)(F)C(F)(F)C(F)(F)C(F)(F)C(F)(F)F)(OCC)OCC", "outcome": "inactive"}
{"compound": "CCCCNc1ccccc1", "outcome": "inactive"}
{"compound": "O=C(O)C=C(C(F)(F)F)C(F)(F)F", "outcome": "inactive"}
{"compound": "FC(F)(F)C(F)(F)C(F)(F)CI", "outcome": "inactive"}
{"compound": "CC(C)(C)C(=O)CC(=O)C(F)(F)C(F)(F)C(F)(F)F", "outcome": "inactive"}
{"compound": "O=C(O)C(F)(F)C(F)(F)C(F)(F)C(F)(F)C(F)(F)C(F)(F)C(F)(F)C(F)(F)C(F)(F)C(F)F", "outcome": "inactive"}
{"compound": "O=S(=O)(OCCOC(F)(F)F)C(F)(F)F", "outcome": "inactive"}
{"compound": "FC(F)(I)C(F)(F)C(F)(F)C(F)(F)I", "outcome": "inactive"}
{"compound": "CN(C)Cc1ccccc1O", "outcome": "inactive"}
{"compound": "FC(F)(Br)C(F)(F)C(F)(F)C(F)(F)C(F)(F)C(F)(F)Br", "outcome": "inactive"}
{"compound": "CCCCOCCOCCOC(=O)CCCCC(=O)OCCOCCOCCCC", "outcome": "inactive"}
{"compound": "O=C(O)C(F)(F)C(F)(F)C(F)(F)F", "outcome": "inactive"}
{"compound": "C=C(C)C(=O)OCC(F)(F)C(F)(F)C(F)(F)F", "outcome": "inactive"}
{"compound": "CCCCCCOC(=O)c1ccccc1", "outcome": "inactive"}
{"compound": "OCCCC(F)(F)C(F)(F)C(F)(F)C(F)(F)C(F)(F)C(F)(F)C(F)(F)F", "AC50": "126 µM (active)", "outcome": "inactive"}
{"compound": "C=CC(F)(F)C(F)(F)C(F)(F)C(F)(F)C(F)(F)C(F)(F)C(F)(F)C(F)(F)F", "outcome": "inactive"}
{"compound": "CCN(CC)c1ccc2c(C)cc(=O)oc2c1", "outcome": "inactive"}
{"compound": "Cc1ccc(S(=O)(=O)OCC(F)(F)C(F)(F)C(F)(F)C(F)(F)C(F)(F)C(F)F)cc1", "outcome": "inactive"}
{"compound": "OCC(F)(F)C(F)(F)C(F)(F)C(F)(F)C(F)(F)C(F)(F)F", "outcome": "inactive"}
{"compound": "Nc1ccc(Oc2cccc(Oc3ccc(N)cc3)c2)cc1", "AC50": "76.4 µM (active)"}
{"compound": "CCCCC(CC)COP(=O)(O)OCC(CC)CCCC", "note": "(stereo not given)", "outcome": "inactive"}
